Data: PubChem BioAssay AID1421 (Emory University Molecular Libraries Screening Center, 2008)
The campaign covered roughly 1,300 compounds. About 140 (11%) were called active. The list is a sample of the results. Results with a measured potency or affinity are listed apart. Values without a mark were called inactive. How the calls were made is not given here.

target: Prostaglandin E2 receptor EP2 subtype (Homo sapiens) (UniProt P43116); assay: compounds shifting PGE2 potency at EP2 – cell-based, human EP2, PGE2 EC50 shift, dose response (AID 1421); conditions: EP2-expressing cells, PGE2 EC50 shift by compound; at 20 µM
Sequence (P43116 whole entry, looked up): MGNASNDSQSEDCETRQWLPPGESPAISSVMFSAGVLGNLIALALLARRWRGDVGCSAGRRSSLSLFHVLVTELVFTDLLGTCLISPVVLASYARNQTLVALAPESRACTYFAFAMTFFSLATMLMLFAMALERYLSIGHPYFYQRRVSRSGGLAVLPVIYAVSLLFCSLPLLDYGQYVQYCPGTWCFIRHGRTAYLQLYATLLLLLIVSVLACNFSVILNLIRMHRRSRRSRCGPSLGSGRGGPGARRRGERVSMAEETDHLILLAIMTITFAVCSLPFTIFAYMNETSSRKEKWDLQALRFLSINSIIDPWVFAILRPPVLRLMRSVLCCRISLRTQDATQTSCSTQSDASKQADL

Row | Compound | PGE2 EC50 with compound [nM]
1 | COC(=O)c1c(NC(=S)NN2CCOCC2)sc2c1CCCC2 | 0.39
2 | COC(=O)c1c(NC(=O)c2ccccc2N(C)S(=O)(=O)c2ccccc2)sc2c1CCCC2 | 0.38
3 | CCOC(=O)c1c(NC(=O)c2ccn(CC)n2)sc2c1CCCC2 | 0.33
4 | CCOC(=O)c1c(NC(=O)COC(=O)Cn2c(C)nc3ccccc32)sc2c1CCCC2 | 0.55
5 | CC(=O)Nc1sc2c(c1C(c1cccs1)N1CCOCC1)CCCC2 (configuration not stated) | 0.33
6 | CCOC(=O)c1c(NC(=O)c2ccc(N3C(=O)[C@@H]4[C@H](C3=O)[C@H]3C=C[C@@H]4C3)cc2)sc2c1CC(C)CC2 (some centres not stated) | 0.47
7 | CCOC(=O)c1c(NC(=O)Cn2nnc3ccccc32)sc2c1CCC(C)C2 (configuration not stated) | 0.53
8 | CCOc1ccccc1COC(=O)c1cccc(-n2cnnn2)c1 | 0.54
9 | C/C(Cl)=C/Cn1c(SC(C)C)nc2c1c(=O)[nH]c(=O)n2C | 0.83
10 | NS(=O)(=O)c1ccc(NCc2cnc3ccccc3n2)cc1 | 1.13
11 | Cc1ccccc1/C=C/c1nc2ccccc2c(=O)n1CCc1ccccc1 | 0.19
12 | COc1cc(C2Oc3cc(C4Oc5cc(O)cc(O)c5C(=O)C4O)ccc3OC2CO)ccc1O (configuration not stated) | 1.94
13 | CCCCC(=O)Nc1sc2c(c1C(=O)OCC)CCC(C=O)=C2Cl | 1.75
14 | CCOC(=O)c1c(-c2cccs2)csc1NC(=O)CN1CCOCC1 | 2.48
15 | CCCC/C(=N\NC(=O)c1ccc(Br)o1)c1ccccc1 | 0.6
16 | COc1cc2cc(Br)cc(Br)c2nc1C | 1.2
17 | CCC1CCc2c(sc3ncnc(N4CCOCC4)c23)C1 (configuration not stated) | 0.42
18 | CCOC(=O)c1c(NC(=O)c2cccs2)sc2c1CCCC2 | 0.75
19 | Cc1sc(NC(=O)c2cccs2)c(C(=O)OC(C)C)c1C | 0.27
20 | N#CCSc1nc2ccccc2c(=O)n1C1CCCCC1 | 0.68
21 | O=C(OCc1ccc(Cl)cc1)c1ccccc1C(=O)c1ccccc1 | 0.41
22 | O=C(c1ccccc1)N1N=C(c2ccccc2)CC1c1ccccc1O (configuration not stated) | 0.27
23 | COc1ccc(-c2nc(NC(C)=O)sc2-c2ccc(OC)cc2)cc1 | 0.57
24 | O=C(Nc1nc(-c2cccs2)c(-c2ccccc2)s1)c1ccco1 | 0.72

Row | Compound | PGE2 EC50 with compound [nM]
25 | CCCCCOC(=O)c1[nH]c2c(c1C)C(=O)C(C(=O)OC)C(C)C2 (configuration not stated) | 0.88
26 | Nc1cccc(OCc2nc(N)nc(N)c2-c2ccc(Cl)cc2)c1 | 0.92
27 | CCc1c(-c2n[nH]c(=S)n2Cc2ccccc2)csc1C | 0.32
28 | C=CCOc1nc(-c2ccncc2)nc2ccccc12 | 0.27
29 | CCOC(=O)CN(C(=O)CSc1nnc(Cc2ccccc2)n1-c1ccc(C)cc1)c1ccccc1 | 0.47
30 | Cc1ccc(C)c(CN2C(=O)C(C)Oc3ccc(C)cc32)c1 (configuration not stated) | 0.3
31 | CCOc1nc(-c2ccccc2O)nc2ccccc12 | 0.32
32 | Oc1ccccc1-c1nc(N2CCCC2)c2ccccc2n1 | 0.3
33 | CCCC(=O)Nc1ccccc1Sc1ncnc2scc(-c3ccccc3)c12 | 0.74
34 | CCCCC(CC)CN1CN(CC(CC)CCCC)CC(C)(N)C1 (configuration not stated) | 0.75
35 | OCCCNc1nc(-c2ccc(Br)cc2)nnc1-c1ccc(Cl)cc1 | 1.43
36 | COc1ccc(-n2c(COc3cccc4ccccc34)nnc2SCC#N)cc1 | 0.49
37 | NCCc1c(-c2ccccc2)n(-c2ccccc2)c2ccccc12 | 0.41
38 | FC(F)(F)c1cccc(/C=N/NC(=S)NC2CCCCC2)c1 | 4.2
39 | O=C(CC(Sc1ccccc1)c1cccs1)c1ccco1 (configuration not stated) | 0.41
40 | CCn1c2ccccc2c2cc([N+](=O)[O-])ccc21 | 0.38
41 | CC(C)n1c2ccccc2c2nc3ccccc3nc21 | 0.41
42 | CCn1c2ccccc2c2nc3ccccc3nc21 | 0.63
43 | CCCSc1nc(N2CCOCC2)c2c(c1C#N)CCCC2 | 0.34
44 | Cc1ccc2cccc(NC(=O)c3ccc(Br)o3)c2n1 | 0.12
45 | Cc1cccc(-c2nc(=S)c3c(n2Cc2ccco2)CCCC3)c1 | 0.55
46 | COc1ccccc1CN(C)CC(=O)Nc1ccccc1-c1ccccc1 | 0.72
47 | CN(CC(=O)Nc1ccccc1Oc1ccccc1)Cc1ccccc1F | 0.3
48 | CC(C)c1nc(SCc2c(F)cccc2Cl)c2c(=O)n(C)c(=O)n(C)c2n1 | 0.23

Row | Compound | PGE2 EC50 with compound [nM]
49 | CC1CN(c2nc3ccccc3cc2-c2ccccc2)CC(C)O1 (configuration not stated) | 0.31
50 | CCCc1cc(-c2n[nH]c(=S)n2Cc2ccccc2)cs1 | 0.76
51 | CCCCn1c(-c2csc(CCC)c2)n[nH]c1=S | 0.43
52 | Cc1ccc(C(=O)N2N=C(c3ccccc3)CC2(O)C(F)(F)F)o1 (configuration not stated) | 0.31
53 | CCOc1cc(/C=N/NC(N)=O)ccc1OC(=O)c1ccc(C)cc1 | 0.42
54 | Cc1ccc2nc(-c3ccncc3)cc(-c3ccccc3)c2c1 | 0.17
55 | Nc1nc(Cc2ccccc2)nc(Cc2ccccc2)c1-c1ccccc1 | 0.43
56 | CC(C)c1ccc(OCC(=O)NC(=S)Nc2ccc3c4c(cccc24)CC3)cc1 | 18.6
57 | O=c1c2c(n3nnnc3n1-c1ccccc1)-c1ccccc1CC21CCCC1 | 0.77
58 | Nn1cnc2c(c1=O)C1(CCCCC1)Cc1ccccc1-2 | 0.34
59 | CCCn1c(SCC(=O)Nc2sc(C)c(C)c2C(=O)OCC)nc2c1c(=O)n(C)c(=O)n2C | 0.47
60 | CCCCN1C=C(C(=O)OC)C(c2ccccc2Cl)C(C(=O)OC)=C1 | 0.38
61 | COc1ccc(C(=O)c2cnc3ccccc3c2-c2ccccc2)cc1 | 0.79
62 | CCCCOc1c(Br)cc(/C=N/O)cc1OCC | 0.48
63 | O=C(CSc1nnc(-c2cc3ccccc3cc2O)n1Cc1ccco1)c1ccc(F)cc1 | 0.83
64 | COC(=O)c1c(NC(=O)CSc2nnc(-c3cccnc3)n2Cc2ccco2)sc(C)c1C | 0.69
65 | CC(=O)c1ccc(S(=O)(=O)NCCCC(=O)NCCc2ccccn2)cc1 | 0.92
66 | CC(C)Cc1nc2sc3c(=O)[nH]cnc3c2c2c1CCC2 | 0.65
67 | C#CCSc1nc(Cc2ccc(Cl)cc2)nc2ccccc12 | 0.25
68 | Cc1cc(C(=O)CSc2nc3ccccc3c(=O)n2C)c(C)n1Cc1ccc2c(c1)OCO2 | 0.29
69 | CC(C)CCn1c(N2CCN(c3cccc(Cl)c3)CC2)nc2c1c(=O)[nH]c(=O)n2C | 0.57
70 | COc1ccc(Cn2c(-c3ccc(OC)cc3)nc3ccccc32)cc1 | 0.8
71 | Clc1ccc(Cn2c(/C=C/c3ccco3)nc3ccccc32)cc1 | 0.66
72 | N#CCSc1nc2sc3c(c2c(=O)n1C1CCCCC1)CCCC3 | 0.32
